Reference: PubChem BioAssay AID1159580 (chemical genetic matrix, 2015)
Several values for one entry are separate records, joined by “and”; a condition that tells them apart may be missing. Equal entries are not always repeated. About 2,000 (36%) of roughly 5,500 compounds were called active. Another 18% or so got no clear call; they are omitted. Cut-off read from the data, not from the text of the source: active = normalized growth mostly below about 0.91 (no sharp cut-off); inconclusive = no clear call, values can overlap the other calls; inactive = mostly above about 0.92. This is one part of the list.

Experiment: chemical genetic growth profiling, strain panel (AID 1159580);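 note: tested at 20 µM; growth read once vehicle control cultures reached saturation at 30 °C; 1 = growth at the plate median or of vehicle wells; lower values mean less growth of the strain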
Conditions: S. cerevisiae deletion strains, growth OD

Measured: normalized growth

NCCCN
inactive: locus YAL021C, strain ccr4, hits give low values 1.02 | locus YAL026C, strain drs2, hits give low values 0.984 | locus YAL030W, strain snc1, hits give low values 0.989 | locus YBL061C, strain skt5, hits give low values 0.989 | locus YBR009C, strain hhf1, hits give low values 0.988 | locus YBR021W, strain FUR4, hits give low values 0.996 | locus YBR023C, strain chs3, hits give low values 0.982 | locus YBR171W, strain sec66, hits give low values 0.957 | locus YBR229C, strain ROT2, hits give low values 0.99 | locus YBR231C, strain swc5, hits give low values 0.984 | locus YBR279W, strain paf1, hits give low values 1 | locus YCL011C, strain gbp2, hits give low values 0.973 | locus YCL016C, strain dcc1, hits give low values 1 | locus YCL029C, strain bik1, hits give low values 0.984 | locus YCL061C, strain MRC1, hits give low values 1.01 | locus YCL069W, strain vba3, hits give low values 0.973 | locus YCR088W, strain abp1, hits give low values 0.982 | locus YDL005C, strain med2, hits give low values 0.977 | locus YDL035C, strain GPR1, hits give low values 1.03 | locus YDL040C, strain nat1, hits give low values 0.986 | locus YDL074C, strain BRE1, hits give low values 1.01 | locus YDL101C, strain DUN1, hits give low values 0.994 | locus YDL185W, strain tfp1, hits give low values 0.983 | locus YDL192W, strain arf1, hits give low values 0.998 | locus YDR001C, strain nth1, hits give low values 0.99 | locus YDR069C, strain doa4, hits give low values 0.987 | locus YDR101C, strain arx1, hits give low values 0.976 | locus YDR137W, strain rgp1, hits give low values 1.02 | locus YDR159W, strain sac3, hits give low values 0.961 | locus YDR162C, strain NBP2, hits give low values 1.01 | locus YDR195W, strain ref2 0.981 | locus YDR297W, strain sur2, hits give low values 0.996 | locus YDR318W, strain mcm21, hits give low values 1.01 | locus YDR334W, strain swr1, hits give low values 0.962 | locus YDR335W, strain msn5, hits give low values 0.987 | locus YDR388W, hits give low values 0.993 | locus YDR392W, strain spt3, hits give low values 0.964 | locus YDR502C, strain sam2, hits give low values 0.997 | locus YEL003W, strain gim4, hits give low values 0.976 | locus YEL037C, strain rad23, hits give low values 0.98 | locus YEL061C, strain CIN8 (second series), hits give low values 0.965 | locus YEL061C, strain CIN8, hits give low values 0.997 | locus YER015W, strain faa2, hits give low values 0.992 | locus YER016W, strain bim1, hits give low values 0.989 | locus YER110C, hits give low values 0.979 | locus YER111C, strain swi4, hits give low values 0.964 | locus YER155C, strain BEM2 (second series), hits give low values 0.966 | locus YER155C, strain BEM2, hits give low values 0.982 | locus YER167W, strain BCK2, hits give low values 0.989 | locus YFR010W, strain ubp6, hits give low values 0.958 | locus YGL078C, strain dbp3, hits give low values 0.999 | locus YGL086W, strain mad1, hits give low values 0.983 | locus YGL167C, strain pmr1, hits give low values 0.983 | locus YGL173C, strain kem1, hits give low values 0.972 | locus YGL227W, strain vid30, hits give low values 0.986 | locus YGL240W, strain doc1, hits give low values 0.979 | locus YGL248W, strain PDE1, hits give low values 1.01 | locus YGL253W, strain hxk2, hits give low values 0.968 | locus YGR078C, strain PAC10, hits give low values 1 | locus YGR135W, strain pre9, hits give low values 1.01 | locus YGR252W, strain gcn5, hits give low values 1.08 | locus YHR013C, strain ard1, hits give low values 0.972 | locus YHR027C, strain rpn1, hits give low values 1.01 | locus YHR030C, strain SLT2, hits give low values 0.997 and 0.973 | locus YHR079C, strain IRE1 (second series), hits give low values 0.994 | locus YHR079C, strain IRE1, hits give low values 0.976 | locus YHR094C, strain hxt1, hits give low values 0.979 | locus YHR129C, strain ARP1, hits give low values 1 | locus YHR142W, strain chs7, hits give low values 0.976 | locus YHR200W, strain rpn10, hits give low values 0.993 | locus YIL066C, strain RNR3, hits give low values 0.995 | locus YIL073C, strain SPO22, hits give low values 1.06 | locus YIL125W, strain kgd1, hits give low values 0.991 | locus YIR030C, strain dcg1, hits give low values 0.992 | locus YJL092W, strain hpr5, hits give low values 0.969 | locus YJL095W, strain BCK1 (second series), hits give low values 0.984 | locus YJL095W, strain BCK1, hits give low values 1.05 and 1.04 | locus YJL115W, strain asf1, hits give low values 0.956 | locus YJL129C, strain trk1, hits give low values 0.995 | locus YJL134W, strain LCB3, hits give low values 1 | locus YJL154C, strain vps35, hits give low values 0.981 | locus YJL164C, strain tpk1, hits give low values 1.01 | locus YJL166W, strain qcr8, hits give low values 0.989 | locus YJL168C, strain set2, hits give low values 0.983 | locus YJL187C, strain SWE1 (second series), hits give low values 1.01 | locus YJL187C, strain SWE1, hits give low values 1 | locus YJR043C, strain POL32, hits give low values 1.03
